Measurements as given in PubChem BioAssay (EPA / NIEHS).
Calls of active or inactive are those of the source. The calls were made as follows: active = hit-call score of the fitted dose curve at least 0.9, where 1 is the maximum; inactive = score below 0.9.

These molecules were tested on urokinase plasminogen activator (uPA), PLAU (gene 5328) (assay: BSK_KF3CT_uPA: BioMAP Diversity Plus: KF3CT Assay for urokinase plasminogen activator (uPA) Biomarker Activity (AID 2283075)). Details: primary human keratinocytes with fibroblasts; actives raise or lower the signal.
Procedure: BSK_KF3CT is a cell-based, multiplexed-readout assay that uses keratinocytes and foreskin fibroblasts, a human skin primary cell co-culture, with measurements taken at 24 hours after chemical dosing in a 96-well plate.BSK_KF3CTA is an assay component measured in the BSK_KF3CT assay. It measures uPA antibody related to regulation of gene expression using ELISA technology.Data from the assay component BSK_KF3CTA was analyzed into 1 assay endpoint. This assay endpoint, BSK_KF3CTA, was analyzed with bidirectional fitting relative to DMSO as the negative control and baseline of activity. Using a type of binding reporter, gain or loss-of-signal activity can be used to understand changes in the signaling as they relate to the gene PLAU. Furthermore, this assay endpoint can be referred to as a primary readout, because this assay has produced multiple assay endpoints where this one serves a signaling function. To generalize the intended target to other relatable targets, this assay endpoint is annotated to the protease intended target family, where the subfamily is serine protease.
The levels of cell surface (or secreted, indicated by the prefix "s") biomarker endpoints were measured by ELISA. Overt cytotoxicity to cells in confluent adherent cultures (all systems other than the BT system) was assessed by measuring total protein levels using sulforhodamine B (SRB) staining in parallel cultures at the time of biomarker measurements, indicated as SRB endpoints. For proliferation assays for adherent cell types, individual cell types are cultured at sub-confluence and relative cell numbers quantified by SRB staining at time points optimized for each system (48 h: 3C and CASM3C systems; 72 h: BT and HDF3CGF systems; 96 h: SAg system). SRB was performed by staining cells with 0.1% SRB after fixation with 10% TCA and reading wells at 560 nm.Viability and proliferation of PBMC (T cells) was quantified by Alamar Blue reduction for the SAg and BT systems. For PBMC viability (referred to as PBMC Cytotoxicity within the assay endpoint names), cells were plated (75,000/well in a 96-well plate) and then chemical samples added for 1 h before addition of activators, SEB and TSST-1 (20 ng/mL final concentration each). Cells were incubated for 90 h. Then, Alamar Blue (20 uL/well) (Invitrogen, Cat DAL1100) was added for 6 h, and the plates were read with a fluorescence microplate reader at 546/580 nm (excitation/emission). For PBMC proliferation, cells were plated and activated as above but incubated for only 16 h prior to addition of Alamar Blue. Plates were read after 6 h.

| Structure (SMILES) | outcome | AC50 |
| --- | --- | --- |
| CCCCCOC(C)=O | inactive |  |
| OCc1ccccc1 | inactive |  |
| S=P(N1CC1)(N1CC1)N1CC1 | inactive |  |
| CNC(C)=O | inactive |  |
| Cc1ncc([C@@H](CCCCCCc2ccc3c(n2)NCCC3)CC(=O)O)cn1 | inactive |  |
| O=C(O)c1cccc(C(=O)O)c1 | inactive |  |
| NC(=O)N1c2ccccc2C=Cc2ccccc21 | inactive |  |
| CCCCCCOC(=O)CC(CC(=O)OCCCCCC)(OC(=O)CCC)C(=O)OCCCCCC | inactive |  |
| Cc1cccc(O)c1C | inactive |  |
| Cc1nc(-c2ccccn2)ncc1C(=O)Nn1cc(C)c2cc(F)ccc21 | inactive |  |
| CC(C)CCCCCCOC(=O)C1CCCCC1C(=O)OCCCCCCC(C)C (stereo not given) | inactive |  |
| Cn1cc[nH]c1=S | inactive |  |
| OCC(CO)(CO)CO | inactive |  |
| FC(F)(F)COC(OCC(F)(F)F)OCC(F)(F)F | inactive |  |
| CCN(CC)C(=S)SSC(=S)N(CC)CC |  | 14.8 µM (active) |
| O=S(=O)(O)CCC(F)(F)C(F)(F)C(F)(F)C(F)(F)C(F)(F)C(F)(F)F | inactive |  |
| O=C1CN(N=Cc2ccc([N+](=O)[O-])o2)C(=O)N1 | inactive |  |
| OCCOCCOCCO | inactive |  |
| NCC(F)(F)C(F)(F)C(F)(F)C(F)(F)F | inactive |  |
| CCCc1ccccc1 | inactive |  |

| Structure (SMILES) | outcome | AC50 |
| --- | --- | --- |
| C=CN1CCCC1=O | inactive |  |
| CCOc1ccc2[nH]cc(C(=O)NCc3ccccc3)c(=O)c2n1 | inactive |  |
| O=C(O)[C@H](O)[C@@H](O)C(=O)O | inactive |  |
| c1ccc2cc3ccccc3cc2c1 | inactive |  |
| FC(F)=C(F)C(F)(F)C(F)(F)C(F)(F)C(F)(F)C(F)(F)C(F)(F)F | inactive |  |
| O=c1[nH]cnc2c1ncn2[C@H]1CC[C@@H](CO)O1 | inactive |  |
| Nc1ccn([C@@H]2O[C@H](CO)[C@@H](O)[C@@H]2O)c(=O)n1 | inactive |  |
| OCCC(F)(F)C(F)(F)C(F)(F)C(F)(F)F | inactive |  |
| NNC(=O)c1ccncc1 | inactive |  |
| C[Si](C)(C)C(F)(F)C(F)(F)C(F)(F)F | inactive |  |
| OC(CCl)CCl | inactive |  |
| CC(C)C(=O)Nc1ccc([N+](=O)[O-])c(C(F)(F)F)c1 | inactive |  |
| OCc1c[nH]c2ccccc12 | inactive |  |
| CC[C@H](C)C(=O)O[C@H]1C[C@H](O)C=C2C=C[C@H](C)[C@H](CC[C@@H](O)C[C@@H](O)CC(=O)O)[C@H]21 | inactive |  |
| c1ccc2ncccc2c1 | inactive |  |
| NC(=O)NN=Cc1ccc([N+](=O)[O-])o1 | inactive |  |
| FC(F)(F)C(F)(F)C(F)(F)C(F)(F)C(F)(F)C(F)(F)I | inactive |  |
| OC(Cn1cncn1)(Cn1cncn1)c1ccc(F)cc1F | inactive |  |
| OC[C@H]1O[C@@](CO)(O[C@H]2O[C@H](CO)[C@@H](O)[C@H](O)[C@H]2O)[C@@H](O)[C@@H]1O | inactive |  |
| CCn1nc(C)c2c1C(=O)NCC(c1ccc(O)cc1)=N2 | inactive |  |
